Measured values from the supplement of paper PMC13380429.
Unmarked numbers belong to inactive results.

System: Vero E6 infected with SARS-CoV-2
Test: inhibition of SARS-CoV-2 cytopathic effect; higher = more antiviral protection, active = above 15
Conditions: 10000 nM; 48 h

Q: With `CC(C)C(=O)Nc1ccc([N+](=O)[O-])c(C(F)(F)F)c1` [flutamide] as the molecule, how does the “inhibition of SARS-CoV-2 cytopathic effect” value (from here on “inhibition”) read?
A: Its value is -5.12%.

Q: How did the “inhibition” value turn out when `Cc1ncc([N+](=O)[O-])n1CC(O)CN1CCOCC1` (stereo not given) [morinidazole] was run?
A: Its value is -0.64%.

Q: How did the “inhibition” value turn out when `O=c1c2ccccc2[se]n1-c1ccccc1` [Ebselen] was run?
A: Its value is 1.28%.

Q: For `CCCc1cc(C(N)=S)ccn1` [protionamide], which “inhibition” value is on record?
A: Its value is -1.88%.

Q: With `C#CCOC(=O)C1=CCCN(C)C1` [arecaidine-propargyl-ester] as the molecule, how does the “inhibition” value read?
A: The value was 2.67%.

Q: With `Cc1c(-c2ccc(O)cc2)n(Cc2ccc(OCCN3CCCCCC3)cc2)c2ccc(O)cc12` [bazedoxifene] as the molecule, how does the “inhibition” value read?
A: Its value is 48.9% (active).

Q: How did the “inhibition” value turn out when `CN(Cc1ccccc1)C(=O)[C@H](Cc1ccc2ccccc2c1)NC(=O)[C@@H]1C[C@@H](O)CN1C(=O)c1cn(C)c2ccccc12` was run?
A: The value was 1.87%.

Q: With `NC1(c2ccc(-c3nc4ccn5c(=O)[nH]nc5c4cc3-c3ccccc3)cc2)CCC1` as the molecule, how does the “inhibition” value read?
A: Its value is 24.5% (active).

Q: How did the “inhibition” value turn out when `CN(C)CCCSc1ccccc1NC(=O)/C=C/c1ccccc1` [cinanserin] was run?
A: Its value is -4.38%.

Q: `c1cc(Cc2cnc[nH]2)ccn1` [immethridine] was tested. Which “inhibition” value did it give?
A: Its value is 1.99%.

Q: Which “inhibition” value does the source give for `COc1cc(C(=O)N2CCC(N3CCN(C)CC3)CC2)ccc1Nc1ncc2c(n1)N(C)c1ccccc1C(=O)N2C` here?
A: Its value is -6.43%.

Q: How did the “inhibition” value turn out when `CC/C(=C(\c1ccc(O)cc1)c1ccc(OCCN(C)C)cc1)c1ccccc1` [afimoxifene] was run?
A: The value was 40% (active).

Q: For `COc1cc(N2CCC(N3CCN(C)CC3)CC2)ccc1Nc1ncc(Cl)c(Nc2ccccc2P(C)(C)=O)n1` [brigatinib], which “inhibition” value is on record?
A: The value was -5.17%.

Q: How did the “inhibition” value turn out when `CC#CCOC(=O)c1c(C)nc2sc3c(c2c1N)CCC(O)C3` (stereo not given) was run?
A: Its value is 0.73%.

Q: With `O=C(O)CCC(=O)OC[C@@H](NC(=O)C(Cl)Cl)[C@H](O)c1ccc([N+](=O)[O-])cc1` [chloramphenicol-sodium-succinate] as the molecule, how does the “inhibition” value read?
A: The value was 1.6%.

Q: How did the “inhibition” value turn out when `CC(C)[C@H]1CC[C@H](C(=O)N[C@H](Cc2ccccc2)C(=O)O)CC1` [nateglinide] was run?
A: Its value is 1.33%.

Q: With `CC(C)(C)c1ccc(S(=O)(=O)/C=C/C#N)cc1` as the molecule, how does the “inhibition” value read?
A: The value was -2.36%.

Q: `COc1ccc(S(=O)(=O)N2CCCN(S(=O)(=O)c3ccc(OC)c(OC)c3)CC2)cc1OC` was tested. Which “inhibition” value did it give?
A: The value was 6.2%.

Q: How did the “inhibition” value turn out when `Cc1ccc(-n2sc(=O)n(Cc3ccc(F)cc3)c2=O)cc1` was run?
A: The value was -3.39%.

Q: For `CCC[C@@H]1C[C@@H](C(=O)N[C@@H]([C@H]2O[C@H](SC)[C@H](O)[C@@H](O)[C@H]2O)[C@@H](C)O)N(C)C1` [lincomycin], which “inhibition” value is on record?
A: The value was -1.36%.

Q: Which “inhibition” value does the source give for `C[N+](C)(C)CCOC(=O)CCC(=O)OCC[N+](C)(C)C` [succinylcholine-chloride] here?
A: Its value is 0.28%.

Q: With `CC(=O)SC[C@@H](C)C(=O)N1CCC[C@H]1C(=O)N[C@@H](Cc1ccccc1)C(=O)O` [alacepril] as the molecule, how does the “inhibition” value read?
A: The value was -0.44%.

Q: For `COc1ccc(-c2cnc3c(-c4cccc5ncccc45)cnn3c2)cc1`, which “inhibition” value is on record?
A: The value was 0.53%.

Q: Which “inhibition” value does the source give for `Nc1nc(Cl)nc2c1ncn2[C@@H]1O[C@H](CO)[C@@H](O)[C@@H]1F` [clofarabine] here?
A: Its value is 3.69%.

Q: With `Cc1cc(N)c2ccccc2[n+]1CCCCCCCCCC[n+]1c(C)cc(N)c2ccccc21` [dequalinium] as the molecule, how does the “inhibition” value read?
A: Its value is -3.48%.

Q: Which “inhibition” value does the source give for `NC12CC3CC(CC(C3)C1)C2` [amantadine] here?
A: The value was 3.28%.

Q: With `CCNC(C)CN1CCc2c(c(=O)oc3ccccc23)C1` (stereo not given) as the molecule, how does the “inhibition” value read?
A: Its value is -2.07%.

Q: Which “inhibition” value does the source give for `C/C(=N\c1ccccc1N)c1c(C)cc(=O)n(O)c1O` here?
A: Its value is 1.35%.

Q: With `c1ccc(CCNc2nc(-c3ccccc3)cs2)cc1` [fanetizole] as the molecule, how does the “inhibition” value read?
A: The value was 1.58%.

Q: Which “inhibition” value does the source give for `C[C@@H]([C@H](O)c1ccc(O)cc1)N1CCC(Cc2ccccc2)CC1` (racemic) [ifenprodil] here?
A: The value was -6.19%.
